RORgamma inh: blocks mouse ROR gamma transcriptional activity; actives 5.4% (n = 310,000); Potency, µM (top dose mostly 53.6 µM), for inactives: at the top dose activity change, negative = inhibition, usual class: inhibitors; P51450; Drosophila S2 Gal4-RORgamma UAS-luciferase reporter, 20 h; AID 2551; further: potency means the concentration at half of the fitted maximal effect; on the % scale 0 is the no-effect control and ±100 the full control effect; nearly all actives have a fitted effect of over 60% in size
Target sequence (P51450 whole entry, looked up, the tested form may be a part): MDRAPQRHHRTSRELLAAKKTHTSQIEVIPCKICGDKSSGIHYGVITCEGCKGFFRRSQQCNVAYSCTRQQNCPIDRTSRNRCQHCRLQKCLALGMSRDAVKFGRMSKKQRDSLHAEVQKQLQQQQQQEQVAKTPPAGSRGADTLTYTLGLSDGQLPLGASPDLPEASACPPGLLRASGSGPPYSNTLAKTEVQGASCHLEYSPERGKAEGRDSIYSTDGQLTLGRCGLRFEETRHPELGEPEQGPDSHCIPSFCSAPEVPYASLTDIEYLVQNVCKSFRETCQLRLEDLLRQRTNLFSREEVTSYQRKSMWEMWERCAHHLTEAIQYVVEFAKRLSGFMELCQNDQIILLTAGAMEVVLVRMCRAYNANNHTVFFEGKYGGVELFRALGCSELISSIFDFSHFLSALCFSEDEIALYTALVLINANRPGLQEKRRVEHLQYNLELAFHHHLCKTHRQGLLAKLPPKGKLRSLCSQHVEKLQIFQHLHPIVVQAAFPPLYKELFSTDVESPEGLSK
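Stably transfected Drosophila Schneider cells are the test system, with ROR gamma fused to Gal4 and luciferase under UAS control; luminescence is read after 20 hr of 700 uM copper sulfate induction at ambient temperature.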
VP16 counter: counter-screen for ROR gamma inhibitors: Gal4-VP16 reporter | actives 3.5% (n = 310,000) | Potency, µM (top dose mostly 53.6 µM), without a hit: at the top dose activity, negative = inhibition, most hits filed as inhibitors | Drosophila S2 Gal4-VP16 UAS-luciferase, luminescence, 20 h;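 further: Gal4-VP16 expression switched on by copper sulfate through the metallothionein promoter; potency means the concentration at half of the fitted maximal effect; on the % scale 0 is the no-effect control and ±100 the full control effect; nearly all actives have a fitted effect of over 50% in size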
p53 reactivation: re-activators of mutant p53. AID 504706. Potency, µM (highest dose often 92.2 µM), for inactives: at the highest dose activity change, positive = activation, hits mostly activators. actives 0.063% (n = 320,000). H1299 p53-A138V BP100-luciferase reporter, luminescence, 24 h; further: potency means the concentration at half of the fitted maximal effect; % of control where 0% means no effect; nearly all actives have a fitted effect of over 45% in size
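H1299 (p53-null), stable ts p53-A138V + BP100-Luc; 1000 cells/well, Opti-MEM/10% FBS; cpd 4 pt, 1:5; 24 h, 37 deg C, 5% CO2; detection reagent 10 min RT; luminescence.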
BRCA1 expr act: increases BRCA1 expression; MCF7-BRCA1-FFLuc reporter, luminescence, 48 h; response scale: scaled: vehicle 0%, 10 µM genistein 100%; Potency, µM (doses to about 46.1 µM), inactives show at the top dose activation, usual class: activators; actives 1.1% (n = 380,000); AID 624202; further: potency means the concentration at half of the fitted maximal effect; nearly all actives have a fitted effect of over 80% in size
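MCF7 cells carrying a BRCA1-firefly luciferase reporter (2000 cells/well, phenol-red free MEM) were attached for 2 h at 37 °C, then given compounds for 48 h. Luminescence was read 15 min after luciferase reagent; activity normalized to genistein (10 microM) and DMSO.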
Giardia kill: Giardia lamblia killing. Giardia lamblia trophozoite viability. activity change, % at 7.66 µM, hits read low. actives 0.15% (n = 340,000); in the data active means activity change below about -80%; inconclusive means between about -30% and that limit;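 further: parasites exposed to compound for two days anaerobically before the ATP read; on the % scale 0 is the no-effect control and ±100 the full control effect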
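Compounds were tested on trophozoites seeded at 100 cells/well and held 48 hrs at 37 deg C anaerobically. An ATP-based luminescent kit measured the remaining live cells.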
ELG1 DNA repair: ELG1-dependent DNA repair inhibition. HEK293T ELG1-luciferase reporter, luminescence, 16 h; DNA damage induced by 5-fluorouridine. Potency, µM (top dose mostly 46.1 µM), for the others: at the highest dose activity change, negative = inhibition, most hits filed as inhibitors. actives 2.3% (n = 330,000). AID 504467; further: potency means the concentration at half of the fitted maximal effect; on the % scale 0 is the no-effect control and ±100 the full control effect; nearly all actives have a fitted effect of over 55% in size
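Luminescence from the luciferase reporter, measured 30 min after ONE-Glo reagent at room temperature, was the read-out. Beforehand, 2,000 cells per well were exposed for 16 hr at 37 °C to 5-fluorouridine together with compound or vehicle.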
The depositor's hits bear a star; u = inconclusive; x = no result given; [ ] = remark or other dose. The list is not random: actives were taken first. Their share in the collection is about 7.6%. Unless noted, the call rests on the fitted dose curve; in most records, active means well fitted curve in the direction sought with a large enough effect; inconclusive means small, poorly fitted or top-dose-only effect, or another doubt; inactive means no such curve, though single readings can be large; an effect the other way counts as inactive or inconclusive.

SMILES	RORgamma inh	VP16 counter	p53 reactivation	BRCA1 expr act	Giardia kill	ELG1 DNA repair
O=[N+]([O-])c1cccc2c(Cl)ccnc12	-8%	-1%	-1%	-46%	5	0%
CC(C)C(=O)Nc1cccc(NC(=O)c2cccc([N+](=O)[O-])c2)c1	19%	-8%	-5%	0%	11	u
CCOc1ccc2[nH]c3c(NCCc4ccc(OC)c(OC)c4)ncnc3c2c1	5%	-22%	-3%	-39%	-4	21µM*
CC(C)(C)C(=O)Nc1ccc(C(=O)N/N=C/c2ccccc2OC(=O)c2ccc(Cl)cc2)cc1	5%	-4%	7%	-65%	-21	18µM*
Cc1c(C=O)c2cc(OCc3ccccc3)ccc2n1C	u	15%	17%	10µM*	-2	u
Cc1ccc(C)c2[nH]c(=O)c(CN(Cc3nnnn3C3CCCCC3)CC3CCCO3)cc12 (stereo not given)	38%	-21%	4%	-37%	9	u
CC1(C)CC(=O)C(C(c2ccco2)C2C(=O)CC(C)(C)CC2=O)C(=O)C1	-28%	3%	-7%	7%	-15	21%
Cn1c(N/N=C/c2c[nH]c3ccccc23)nc2ccccc21	1µM*	4µM*	23%	-61%	1	u
COc1ccc(OC)c(NC(=O)CCN2CCCCCC2)c1	-19%	-8%	-9%	39%	-3	-2%
COc1ccc(C(=O)NCC(=O)OCC(=O)NC2CCCCCC2)cc1	x	x	-1%	0%	-2	13%
C/C(=N\S(=O)(=O)c1ccc(C)cc1)N1CCCCC1	-1%	-4%	1%	-26%	8	9%
COc1ccc(C)cc1-n1nnnc1SCc1cc(=O)n2cc(C)ccc2n1	-3%	-6%	-8%	-47%	16	18µM*
COc1ccc(NC(C)=O)cc1NC(=O)c1cccc(S(=O)(=O)N2CCc3ccccc32)c1	x	x	-15%	-47%	-1	u
COc1ccc(N2CC(O)=C(c3nc(-c4ccc(F)cc4)cs3)C2=N)cc1Cl	-8%	-3%	-4%	-28%	28	u
COCCn1c(=O)[nH]c(=O)c2c1nc(-c1ccc(-c3ccc(Cl)cc3[N+](=O)[O-])o1)n2Cc1ccccc1	u	u	-15%	-51%	10	13µM*
Cc1ccc(S(=O)(=O)N2CCCCC2)cc1NC(=O)C1CCN(C(=O)OC(C)(C)C)CC1	x	x	x	-13%	x	x
COc1ccc(C(=O)/C=C/Nc2cc(C)on2)cc1	6%	-1%	u	3.2µM*	7	u
CCCC(=O)Nc1sc2c(c1C(=O)OCC)CC(C)(C)OC2	3%	-1%	2%	1%	4	7.3µM*
Cc1ccc(-n2cc(C(=O)c3ccccc3O)cn2)cc1	11µM*	u	3%	u	8	u
COc1cccc(C(C(=O)NC(C)(C)C)N(Cc2ccco2)C(=O)CCC(=O)Nc2cc(C)on2)c1OC (stereo not given)	36%	5%	-2%	-24%	2	6%
O=C(Nc1ccc([N+](=O)[O-])cc1)c1cc2ccccc2nc1Cl	-1%	0%	1%	0%	5	18µM*
Clc1ccccc1OCc1nc(-c2ccncc2)no1	u	-1%	u	5µM*	0	u
Cn1nc([N+](=O)[O-])c(C(C#N)c2ccccn2)c(Cl)c1=O (stereo not given)	10µM*	u	-13%	-75%	-27	-18%
c1ccc(Nc2nc(N3CCCC3)nc(N3CCOCC3)n2)cc1	x	x	x	-5%	-12	x
Cc1ccc(C(=O)NCC#N)cc1	-13%	-4%	-4%	-6%	-7	-1%
SMILES	RORgamma inh	VP16 counter	p53 reactivation	BRCA1 expr act	Giardia kill	ELG1 DNA repair
COc1ccc(C(C#N)N2CCC(c3ccccc3)=N2)cc1 (stereo not given)	10%	29%	8%	50%	-18	0%
CC1(C)SC(=S)N(/N=C/c2ccccc2)C1N(O)C(=O)Nc1ccc([N+](=O)[O-])cc1 (stereo not given)	u	3.5µM*	0%	-48%	-10	5%
COCCn1c(N2CCN(c3ccc(OC)cc3)CC2)nc2c1c(=O)[nH]c(=O)n2C	u	2%	-8%	41%	10	-9%
CC(C)(C)OC1NS(=O)(=O)OCC1NCOC(Cl)(Cl)Cl (stereo not given)	10µM*	22µM*	x	-7%	-2	-14%
O=[N+]([O-])c1ccc(N2CCN(c3ccc([N+](=O)[O-])cc3CO)CC2)c(CO)c1	u	6.3µM*	-1%	-47%	5	u
COc1ccc(C2CC(C(F)(F)F)n3nc(C(=O)Nc4ccc5c(c4)OCO5)cc3N2)cc1 (stereo not given)	17%	1%	-3%	-34%	2	23µM*
O=c1[nH]cc(N=Cc2cc(Cl)cc(Cl)c2O)c(=O)[nH]1	11µM*	13µM*	u	-14%	-12	-4%
O=C(O)c1cc(Nc2nc(N3CCOCC3)nc(N3CCOCC3)n2)ccc1Cl	-10%	-1%	-8%	10%	-8	1%
O=C(Nc1ncc([N+](=O)[O-])s1)c1cccs1	u	10µM*	-1%	u	-87*	u
Cc1cc(NC(=O)c2ccccc2)ncc1NC(=O)c1cccs1	3%	3%	-3%	7.9µM*	-5	u
CC(C(=O)NC1CCCC1)N(C(=O)c1snc(C(N)=O)c1N)c1ccc2c(c1)OCCO2 (stereo not given)	19%	1%	-4%	5%	2	-17%
Cc1ccc(SCCNC(=S)Nc2cc(C)cc(C)c2)cc1	5µM*	7.9µM*	0%	-14%	9	-8%
COc1cccc(-c2n[nH]c3c2CCC3)c1	u	27%	9%	35%	-8	6%
O=C(NC(=S)Nc1ccc(Oc2ccccc2)cc1)c1ccc(Cl)cc1	8.9µM*	u	17%	-42%	-4	-29%
N#C/C(=C\c1ccc(OCc2ccc(F)cc2)cc1)C(=O)Nc1cccc(C(=O)O)c1	13%	-9%	u	11µM*	8	u
COc1ccccc1N1CCN(C(=O)c2ccc(-c3ccccc3)cc2)CC1	-9%	3%	u	u	1	9%
Cn1c(-c2ccccc2)cnc1N	13µM*	-11%	15%	0%	-4	29%
CCC1C(=O)C(CC)C(c2ccccc2)NC1c1ccccc1 (stereo not given)	0.28µM*	1%	-5%	-51%	7	-10%
CCc1c(C(=O)N/N=C/c2sccc2C)nnn1-c1nonc1N	10µM*	10µM*	2%	24%	-7	u

Screens (PubChem)
